Data from PubChem BioAssay (NCI).
Where “and” joins values, the source holds several entries; their conditions need not be identical. Equal entries are not always repeated. Compounds without any hit were thinned out: in the full panel of roughly 83,000, 20% have a hit.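 Results are percent growth after 48 hours of single-concentration exposure. 100 means growth as in untreated cells, lower positive values show inhibition; negative values down to -100 show cell death.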 Calls of active or inactive are those of the source. The calls were made as follows: active = growth percent below 10; inactive = the rest.

The molecules below were run on MDA-MB-435 melanoma (assay: NCI-60 one-dose screen, 48 h (100 = growth as untreated, 0 = no growth, -100 = all killed)). Settings: 10 µM unless noted.
For `N#CC1=C(c2cccs2)Nc2c(c(-c3ccccc3)nn2-c2ccccc2)C12C(=O)Nc1ccccc12` (configuration not stated), the growth was 28.3% (inactive). In the case of `O=C1CC(c2ccc(I)cc2)OC2C=Cc3ccccc3C12` (configuration not stated), the growth is reported as 97.4% (inactive). For `COc1ccc([C@H]2C(C(=O)c3ccc(Cl)cc3)C3(N[C@@H]2c2ccccc2)C(=O)Nc2ccccc23)cc1` (some centres not stated), the growth was 23.4% (inactive). With `COc1ccc2c(c1)N=c1c-2cc2c(O)[nH]c(=S)n2c1=O` the growth was 2.49% (active). With `CS(=O)(=O)Nc1cc(-c2ccc3ncnc(N4CCc5cc(F)c(Cl)cc54)c3c2)cnc1Cl` the growth was 3.42% (active). `COc1cc(NC(=O)C(C)C)ccc1C(=O)NC(=S)Nc1ccc(S(N)(=O)=O)cc1` was tested, and the growth was 106% (inactive). In the case of `CC1=C(C(=O)OC(C)C)C(c2ccc(O)cc2)NC(=O)N1` (configuration not stated), the growth is reported as 99.9% (inactive). With `COc1cccc(/C=C/c2nc3ccccc3c(=O)n2CC(=O)Nc2ccccc2)c1` the growth was 70.6% (inactive). In the case of `COC(=O)c1c(C(=O)OC)c2ccc3c4ccccc4ccc3n2c1C(=O)OC`, the growth is reported as 98.7% (inactive). In the case of `CCCCCCCCc1cccc(CC(=O)Nc2ccc(C)cc2C(=O)O)c1`, the growth is reported as 54.9% [25 µM] (inactive). For `O=C(c1cc2cc(OCCCN3CCC3)ccc2[nH]1)N1C[C@@H](CCl)c2c1cc(OCc1ccccc1)c1ccccc21`, the growth was -78.8% (active). For `CC(C)(C)OC(=O)N1CCC2(CC1)Oc1ccccc1[C@H]1CC(c3ccc(Br)cc3)=NN12`, the growth was 81.6% (inactive). In the case of `COc1ccc(NC2=C(I)C(=O)C(C)=C(C)C2=O)cc1`, the growth is reported as -72.4% (active). `CC[C@]12C=CCN3CC[C@@]4(c5ccc(OC)cc5N(C)[C@H]4[C@@](O)(C(=O)OC)[C@@H]1OC(=O)CCCC[P+](c1ccc(F)cc1)(c1ccc(F)cc1)c1ccc(F)cc1)[C@@H]32` was tested, and the growth was -16% (active). With `FC(F)(F)c1cc2c(Cl)ncnc2n1CCN1CCCCC1` the growth was 56% (inactive). With `O=C(CSc1nnc(-c2ccc(-c3nc4ccc(Cl)cc4[nH]3)cc2)o1)Nc1ccccc1` the growth was 17.5% (inactive). For `Cc1cccc(NCC(=O)N2CCN(c3ncnc4c3cnn4-c3ccccc3)CC2)c1`, the growth was 59% (inactive). In the case of `CS(=O)(=O)c1ccc(-n2nc(C(=O)NCc3ccccc3)cc2-c2ccc(Cl)cc2)cc1`, the growth is reported as 91.7% (inactive). For `CS(=O)(=O)Nc1cccc(-n2c(COc3ccc(OC(F)(F)F)cc3)nc3ccccc32)c1`, the growth was 102% (inactive) and 103% (inactive). For `O=C(CSc1nc2sc3c(c2c(=O)n1-c1ccc(Cl)cc1)CCCC3)NNC(=O)c1ccc(Br)cc1`, the growth was 97.3% (inactive). In the case of `O=C(c1ccc(Cl)cc1)C1[C@H](c2ccccc2Cl)[C@@H](c2ccccc2)NC12C(=O)Nc1ccccc12` (some centres not stated), the growth is reported as -82.8% (active). `O=C1NC(=NC23CC4CC(CC(C4)C2)C3)N/C1=C\c1ccc2ncccc2c1` was tested, and the growth was -22.6% (active). For `N#CC1=C(c2ccco2)Nc2c(c(-c3ccccc3)nn2-c2ccccc2)C12C(=O)Nc1ccc(Cl)cc12` (configuration not stated), the growth was 53.7% (inactive). `O=C(c1ccc(O)cc1)C1[C@H](c2ccccc2Br)[C@@H](c2ccccc2)NC12C(=O)Nc1ccccc12` (some centres not stated) was tested, and the growth was 12.3% (inactive). In the case of `c1ccc(CSc2nnc(-c3ccc4nc(-c5ccccc5)[nH]c4c3)o2)cc1`, the growth is reported as 9.59% (active). For `O=C(CSc1nnc(-c2ccc(-c3nc4ccccc4[nH]3)cc2)o1)Nc1ccccc1`, the growth was 85.6% (inactive). With `CCCCCCCCCCCCCCCCCC(=O)Nc1ccc(OC)cc1` the growth was 115% (inactive). For `Nc1nn2c(-c3cc4ccccc4oc3=O)ccnc2c1N=Nc1ccccc1`, the growth was 107% (inactive). For `O=C1NC(=S)/C(=C/c2cn(-c3ccccc3)nc2-c2ccccc2)S1`, the growth was 24.6% (inactive). `CC(Nc1ncnc2ccc(-c3ccc4oc(N)nc4c3)cc12)c1ccccc1` (configuration not stated) was tested, and the growth was 13% (inactive). With `O=C(N/N=C/c1ccsc1)c1[nH]c2ccc(Br)cc2c1-c1ccccc1` the growth was -85.3% (active).

Each molecule was assayed on SW-620 colon in the same assay as above. Settings: 1 µM.
In the case of `CC/C(=C(\c1ccc(O)cc1)c1ccc(OCCN(C)C(=O)COCCNC(=O)Cc2ccc3c(c2)CN([C@@H]2CCC(=O)NC2=O)C3=O)cc1)c1ccccc1`, the growth is reported as 57.5% (inactive). For `CC/C(=C(\c1ccc(O)cc1)c1ccc(OCCN(C)C(=O)CCOCCNC(=O)c2ccc3c(c2)CN([C@@H]2CCC(=O)NC2=O)C3=O)cc1)c1ccccc1`, the growth was 87% (inactive). In the case of `CC/C(=C(/c1ccc(O)cc1)c1ccc(OCCN(C)C(=O)CCOCCNC(=O)Cc2ccc3c(c2)CN([C@@H]2CCC(=O)NC2=O)C3=O)cc1)c1ccccc1`, the growth is reported as 70.6% (inactive). For `CC/C(=C(/c1ccc(O)cc1)c1ccc(OCCN(C)C(=O)COCCOCCNC(=O)c2ccc3c(c2)CN([C@@H]2CCC(=O)NC2=O)C3=O)cc1)c1ccccc1`, the growth was 81.5% (inactive). For `CC/C(=C(\c1ccc(O)cc1)c1ccc(OCCNC)cc1)c1ccccc1`, the growth was 107% (inactive). With `CC/C(=C(/c1ccc(O)cc1)c1ccc(OCCN(C)C(=O)COCCOCCNC(=O)Cc2ccc3c(c2)CN([C@@H]2CCC(=O)NC2=O)C3=O)cc1)c1ccccc1` the growth was 84.2% (inactive).
